# PostGolgi ctrl – growth of the yeast control strain, post-Golgi counter-screen; 98,000 compounds, 5% hits; inhibition, % at 10 µM; AID 738; efflux-deficient yeast background strain, growth absorbance A615, 16 h
# PLAP act – human PLAP activation | P05187 | purified PLAP enzyme, luminescent substrate read-out; hits give high values | activation fold at 20 µM | 96,000 compounds, 1.2% hits; in the data active means activation fold above about 2
# hDAT+cocaine – modulates human dopamine transporter uptake under cocaine; Q01959; LLC-PK1 hDAT cells, [14C]-dopamine uptake with cocaine IC80; actives deviate in either direction; B-score at 10 µM; 110,000 compounds, 1.3% hits; AID 449768;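 active means Z score or B-score, a plate-position-corrected score, falls beyond the plate's 99.7% confidence bounds, in either direction; inactive means both scores lie inside the 99.7% bounds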
# Target sequence (Q01959 whole entry, looked up): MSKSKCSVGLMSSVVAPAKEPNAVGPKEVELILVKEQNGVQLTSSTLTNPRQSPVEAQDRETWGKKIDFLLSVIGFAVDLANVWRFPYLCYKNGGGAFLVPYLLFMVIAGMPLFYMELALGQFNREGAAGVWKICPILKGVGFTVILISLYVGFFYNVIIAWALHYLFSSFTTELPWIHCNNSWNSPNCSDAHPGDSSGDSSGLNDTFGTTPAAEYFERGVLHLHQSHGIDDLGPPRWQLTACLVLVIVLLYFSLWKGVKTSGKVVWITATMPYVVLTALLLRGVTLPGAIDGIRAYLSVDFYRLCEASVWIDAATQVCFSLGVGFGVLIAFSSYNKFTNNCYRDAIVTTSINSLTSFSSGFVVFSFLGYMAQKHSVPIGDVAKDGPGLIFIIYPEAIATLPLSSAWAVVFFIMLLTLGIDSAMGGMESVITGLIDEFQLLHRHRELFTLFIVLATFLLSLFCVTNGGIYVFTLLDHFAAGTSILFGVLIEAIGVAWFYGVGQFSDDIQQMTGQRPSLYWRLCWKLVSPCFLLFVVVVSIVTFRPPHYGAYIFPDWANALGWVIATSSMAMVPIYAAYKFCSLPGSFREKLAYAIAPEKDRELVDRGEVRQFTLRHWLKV
# PostGolgi yeast – growth inhibition of a yeast mutant, post-Golgi transport screen; post-Golgi transport phenotypic cell assay; inhibition, % at 10 µM; 98,000 compounds, 0.9% hits;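 further: yeast cells grown in 1536-well plates; yeast grown about 18 h at 30C before absorbance read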
# Cav32 inh – human Cav3.2 channel inhibition, primary screen. O95180. Cav3.2-expressing cells, Fluo-4 calcium fluorescence FDSS; hits give low values. B-score at 10 µM. 100,000 compounds, 4% hits. AID 449739;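 active means single-dose well whose peak fluorescence ratio is a statistical outlier from its plate by either plate-standardised score or position-corrected B-score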
# Hits are given with their value; i = inactive; nt = no result shown. Sampled rows, rich in hits. Any-hit rate of the full collection: about 9.6%. Unless noted, no stated cut-off is given here; in the data, active means inhibition above about 30%; inactive means the rest.
SMILES,PostGolgi ctrl,PLAP act,hDAT+cocaine,PostGolgi yeast,Cav32 inh
CCOc1ccc(N(CC(=O)Nc2cccc(F)c2)S(=O)(=O)c2c(C)noc2C)cc1,i,i,i,i,i
CCCCNC(=O)c1sc2ncnc(N3CCc4ccccc4C3)c2c1C,i,i,4.2,i,-5.1
CCN(CC)c1nc(N2CCOCC2)c(C#N)c2c1CN(C)CC2,i,i,i,i,i
CCOc1ccccc1N1CCN(C/C=C/c2ccc(N(C)C)cc2)CC1,i,i,i,i,i
CS(=O)(=O)N(CC(=O)NC1CC2CCC1C2)c1cccc(C(F)(F)F)c1 (stereo not given),31,i,i,i,i
CC1CC(NC(=O)Cc2ccc(Br)cc2)CC(C)(C)C1 (stereo not given),nt,nt,i,nt,-7.4
CCCCOc1ccc(N2C(=O)CC(NCCc3ccc(S(N)(=O)=O)cc3)C2=O)cc1 (stereo not given),i,2.1,i,i,i
CCc1cc(/C(Cc2csc(C)n2)=N/O)c(O)cc1O,i,i,i,i,-5.2
CCC(C)(C)NC(=O)C(c1cccc(OC)c1)N(C(=O)c1ccn[nH]1)c1cccc(OC)c1 (stereo not given),i,2.9,i,i,-5.1
CS(=O)(=O)N(CC(=O)Nc1ccccc1Sc1ccccc1)C1CCCCC1,i,i,i,i,-5.9
Cc1cc(C)cc(-n2nnc(C(=O)NCc3ccc4c(c3)OCO4)c2N)c1,30.6,nt,i,i,-5.45
Cc1ccc2nc3c(cc2c1)c(NC(=O)c1ccccn1)nn3CC(C)C,i,2.3,i,i,i
C=CCCCCCCCCC(=O)NN,i,i,i,i,i
COc1ccc(CNC(=O)c2cc(C3CC3)on2)cc1,32.6,i,i,i,i
O=C(CCCN1C(=O)c2ccccc2C1=O)N1CCN(c2ccccn2)CC1,i,i,i,i,i
CCOC(=O)C(CSCC(=O)c1ccc(Cl)cc1Cl)NC(=O)OC(C)(C)C (stereo not given),i,2,i,i,nt
CCC(C(=O)NC1CCCCC1)n1c(SCc2cccc(F)c2)nc2ccncc21 (stereo not given),nt,nt,2.8,nt,i
O=C(Nc1ccccc1N1CCOCC1)c1ccc2ccccc2n1,i,i,i,i,i
N#CC1=C(N)C(C#N)(C#N)C(c2cccnc2)C2CN(C(=O)OCc3ccccc3)CC=C12 (stereo not given),nt,nt,3.9,nt,i
FC(F)(F)c1cccc(NC(=S)Nc2ccc(Cl)cc2Cl)c1,53,i,i,38,i
Cc1ccc(-n2ncc3c(NCc4ccccn4)ncnc32)c(C)c1,i,2,i,i,i
Cc1nc(NC(=O)CSc2ccccc2N)sc1C,i,i,i,i,i
Cc1ccccc1N(CC(=O)NC1CCCC1)C(=O)c1oc(C(C)(C)C)cc1C,i,i,i,i,i
CC(C)(C)OC(=O)NNC(=O)c1ccc(Cl)cc1,i,i,i,i,i
O=C1CCCCC(=O)N(c2ccccc2)c2ccccc21,32,i,i,i,i
SMILES,PostGolgi ctrl,PLAP act,hDAT+cocaine,PostGolgi yeast,Cav32 inh
CCCc1cc(=O)[nH]c(SCC(N)=O)n1,i,i,i,i,i
CC(C)Oc1ccccc1-c1nc(SCC(=O)O)n[nH]1,i,i,i,i,i
CC(C)Nc1nc(NC(C)C)nc(N(C#N)CCOc2ccc(Cl)cc2Cl)n1,nt,nt,i,nt,-5
COc1ccc2nc(SCc3nc(N)nc(Nc4ccccc4)n3)[nH]c2c1,i,2.5,i,i,i
Cc1ccc(-c2nc(NC(=O)CSc3ccc4ccccc4n3)ns2)cc1,nt,nt,i,nt,i
O=C(CCc1ccccc1)Nc1ncn[nH]1,i,2.6,i,i,i
Nc1nonc1-c1nc2ccccc2n1Cc1ccccc1,42,i,i,i,i
COc1ccc(CN(C(=O)CN2C(=O)C(C)Oc3ccccc32)C2CCCC2)c(OC)c1 (stereo not given),i,i,i,i,-4.4
Cc1nn(Cc2cccc(C(=O)Nc3ccn(Cc4ccccc4F)n3)c2)c(C)c1[N+](=O)[O-],i,i,i,i,-4.3
Cc1c(NC(=O)CSc2nc3ccc(Cl)cc3[nH]2)c(=O)n(-c2ccccc2)n1C,i,2,i,i,i
Cn1c(C(=O)OCC(=O)NCCc2ccccc2)cc2sccc21,i,i,i,i,i
COc1ccc(CCNC(=O)CCSc2nc(-c3ccco3)cc(C(F)(F)F)n2)cc1OC,i,i,i,i,i
Cc1ccccc1OCc1nnc(SCC(=O)N2CCc3ccccc32)n1C,nt,nt,-8.6,nt,i
O=C(COC(=O)CCN1C(=O)c2ccccc2C1=O)Nc1ccc(S(=O)(=O)N2CCCC2)cc1,i,i,i,i,i
O=C(Nc1ccc(NC(=O)c2sc3ccccc3c2Cl)cc1Cl)c1ccco1,i,i,nt,i,nt
COc1ccc(CN2CCc3ccccc3C2)c(OC)c1OC,i,i,i,i,i
O=C(CCc1ccc(S(=O)(=O)N2CCOCC2)cc1)Nc1nccs1,i,i,i,i,i
CC(=O)c1c(C)oc2ccc(O)c(CN3CCOCC3)c12,i,i,i,i,i
C=CCn1c(SCC(=O)N2CCOCC2)nc2sc3c(c2c1=O)CCCC3,i,i,3.1,i,i
Cc1ccc(S(=O)(=O)N2CCOCC2)cc1C(=O)N1c2ccccc2Sc2ccccc21,i,i,i,i,-4.2
Cc1ccc(OCC(=O)NNC(=O)C2CCN(c3nc(C)cc(C)n3)CC2)cc1,i,i,i,i,i
Cn1c(=O)c2c(nc(CN3CCN(CCO)CC3)n2Cc2cccc3ccccc23)n(C)c1=O,i,i,i,i,i
CCn1c(CCC(=O)Nc2nc3c(s2)CCCC3)nc2cc(S(=O)(=O)N(C)C)ccc21,33,i,i,i,i
OC(CCN1CCOCC1)(c1ccc(Cl)cc1)C1CCCCC1 (stereo not given),i,i,i,i,i
C=CCNC(=O)C1CC2Cn3c(nc4cc5ccccc5cc43)C2N1C (stereo not given),nt,nt,i,nt,i
SMILES,PostGolgi ctrl,PLAP act,hDAT+cocaine,PostGolgi yeast,Cav32 inh
COc1ccc(OC)c(S(=O)(=O)N2CCC(C(=O)Nc3cccc(C)c3C)CC2)c1,i,i,i,i,i
CCc1c(C)sc(NC(=O)c2cc(-c3ccco3)on2)c1C#N,i,i,i,i,i
CCOc1cc(-c2noc(CCC(=O)Nc3cccnc3)n2)ccc1OC,33,i,i,i,i
COCC(C)Nc1ncnc2c1cnn2-c1ccc(Cl)cc1 (stereo not given),i,nt,2.7,i,i
CC(=O)NCC(=O)OCN1C(=O)c2ccccc2C1=O,i,nt,i,i,i
CC(C)Oc1ccc(CNC(=S)N/N=C/c2cccnc2)cc1,i,i,i,i,i
O=C(COc1c(Br)cc(Br)c2cccnc12)N1CCc2ccccc2C1,67,i,i,i,i
CCn1c2ccccc2c2nnc(SCC(=O)Nc3c(C)n(C)n(-c4ccccc4)c3=O)nc21,i,i,i,i,i
COc1cc(OC)cc(-c2nnc(SCC(=O)N3CCCc4ccccc43)o2)c1,i,i,i,i,-4.3
COc1ccc(-c2noc(CCC(=O)N3CCN(c4cccc(C(F)(F)F)c4)CC3)n2)cc1,i,i,i,i,-4.8
O=C(NC1CCCCC1)[C@H](CSCc1ccccc1)N1Cc2ccccc2C1=O,nt,nt,i,nt,i
O=C(Nc1nc2ccccc2s1)C1CC(=O)N(c2ccc(Cl)cc2)C1 (stereo not given),39.9,i,i,i,-4.69
NCCCN1CCOCC1,i,i,i,i,i
Cc1cc(NC(=O)CCC(=O)N(CCC(C)C)CC(=O)NCC2CCCO2)no1 (stereo not given),38,i,i,i,i
O=C(CSCc1ccccc1)NCc1ccc2c(c1)OCO2,i,i,i,i,i
COC(=O)C(NC(=O)c1ccc(Cl)cc1)(Nc1nc(C)cs1)C(F)(F)F (stereo not given),i,i,i,i,i

# From PubChem
